Arbovirus anti: antivirals against arbovirus infection; 0.37% of 200,000 active; inhibition, % at 10 µM; arbovirus infection cell-based antiviral screen; in the data active = inhibition above about 30%
PGE2 EP2 inh: EP2 receptor (human) inhibition; P43116; C6 glioma cells expressing human EP2, cAMP TR-FRET; cells stimulated with saturating PGE2; inhibition, % at 25 µM; 0.52% of 260,000 active;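 active = percent inhibition above 40 after rounding to a whole number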;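 also: rat C6 glioma host cells with rolipram phosphodiesterase inhibitor present; the protocol text gives 20 µM as final concentration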
Hck Nef HTS: blocks Nef-activated human Hck kinase | 0.68% of 220,000 active | inhibition, % at 20 µM | Recombinant Hck-YEEI plus Nef, Z-Lyte FRET kinase assay | P08631;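 active = Hck-Nef kinase inhibition above about 50%, limit read from the data; inactive = inhibition below that limit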;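 also: 0% = DMSO with Hck plus Nef and 100% = Hck alone without Nef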
Target sequence (P08631 whole entry, looked up): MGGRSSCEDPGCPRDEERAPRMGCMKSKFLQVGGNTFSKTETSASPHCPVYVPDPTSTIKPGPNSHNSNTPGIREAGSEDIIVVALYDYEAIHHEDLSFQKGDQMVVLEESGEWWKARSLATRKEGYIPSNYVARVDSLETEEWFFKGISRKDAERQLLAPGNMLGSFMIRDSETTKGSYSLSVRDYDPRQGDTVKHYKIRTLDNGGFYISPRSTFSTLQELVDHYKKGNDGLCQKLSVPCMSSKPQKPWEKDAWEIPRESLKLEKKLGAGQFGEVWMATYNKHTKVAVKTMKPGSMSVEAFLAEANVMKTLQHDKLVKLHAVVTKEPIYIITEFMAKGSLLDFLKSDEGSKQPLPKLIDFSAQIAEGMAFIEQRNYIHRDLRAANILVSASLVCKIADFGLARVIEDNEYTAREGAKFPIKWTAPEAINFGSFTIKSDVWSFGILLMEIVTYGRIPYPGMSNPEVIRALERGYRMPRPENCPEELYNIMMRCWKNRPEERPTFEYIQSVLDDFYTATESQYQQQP
p97 inhibitor: blocks human p97 ATPase activity; recombinant p97 ATPase, Kinase-Glo ATP luminescence, 3 h; 0.42% of 220,000 active; inhibition, % at 8 µM; in the data active = inhibition above about 15%;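 also: 0% = DMSO vehicle and 100% = wells lacking enzyme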
EP2 modulator: modulators of human EP2 prostaglandin E2 receptor; 0.83% of 260,000 active; EP2-expressing cells, cAMP HTRF FRET, PGE2 co-stimulation; P43116; induction, % at 25 µM;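 active = compounds whose cAMP rise, as percent of the full-agonist control response, exceeds 60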;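 also: rat C6 glioma line stably carrying human EP2 under a CMV promoter; the protocol text gives 20 µM as final concentration; 100% = response of wells given 1 µM PGE2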
p97 inh conf: human p97 ATPase inhibition, confirmation. shares compounds with p97 inhibitor. recombinant p97 ATPase, Kinase-Glo ATP luminescence. inhibition, % at 8 µM. 44% of 760 active. AID 1517;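 active = percent inhibition of p97 ATPase above a set limit, the primary screen's mean plus 3 SD, cut at about 15% in these data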;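 also: 0% = DMSO wells and 100% = wells lacking p97 protein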
The depositor's hits bear a star; / = no result shown. This is a sample that favours compounds with a hit; in the whole collection about 2.4% have one here.

SMILES	Arbovirus anti	PGE2 EP2 inh	Hck Nef HTS	p97 inhibitor	EP2 modulator	p97 inh conf
O=C(Nc1ccc(Cl)cn1)C1C(c2ccccc2)C1(Cl)Cl (stereo unspecified)	-11	6	14	17*	20	23*
CCC(=O)c1cn(CC(=O)N(CC)CC)c2ccccc12	/	11	/	/	-42	/
CCCCCCc1cc2cc(-c3nnc(-c4ccccc4OC)o3)c(=O)oc2cc1O	-3	4	3	4	-42	/
COc1ccc(-c2nc3cnccn3c2NC(C)(C)C)cc1CO	/	14	/	/	-46	/
O=C(CCl)Nc1cccc(-c2cnc3ccccc3n2)c1	-45	11	1	18*	-43	35*
CCN1CCc2c(sc(NC(=O)CN3C(=O)c4ccccc4C3=O)c2C(N)=O)C1	8	1	27	7	10	/
Cc1cc2c(cc3c(=O)n(CC(=O)N4CCCCC4C)nc(C)n32)s1 (stereo unspecified)	/	/	/	/	9	/
CC(=O)Nc1cccc(/C(C)=N/NS(=O)(=O)c2ccccc2)c1	-5	5	-2	2	30	/
CN(C)CCCn1c(N)c(C#N)c2nc3ccccc3nc21	/	6	29	32*	-11	7
COc1ccc(S(=O)(=O)N(CC(=O)Nc2ccc3c(c2)OCCO3)c2ccccc2OC)cc1	/	8	/	/	6	/
CS(=O)(=O)Nc1ccc(Cc2ccc(NS(C)(=O)=O)cc2)cc1	15	5	1	4	3	/
CC(=O)c1ccc2cccc3c2c1N=CN3C	-3	/	5	32*	8	5
OC(c1cc(C(F)(F)F)nc2c(C(F)(F)F)cccc12)C1CCCCN1 (stereo unspecified)	/	16	/	/	-22	/
C=C1c2cccc(O)c2C(O)=C2C(=O)[C@]3(O)C(O)=C(C(N)=O)C(=O)[C@@H](N(C)C)[C@@H]3[C@@H](O)[C@H]12	-2	10	-54	63*	13	8
COc1ccc(C(C)=O)cc1COC(=O)c1ccc(N)c([N+](=O)[O-])c1	2	1	22	18*	-29	22*
Nc1cccc2c1C(=O)N(C(=O)/C=C/c1cccc(Br)c1)C2=O	/	11	-60	17*	-40	19*
CCCCn1nc2cc(C(=O)NCc3ccc(OC(F)(F)F)cc3)ccc2c1OC	12	4	0	16*	20	3
CC(C)NC(=O)Cn1c2ccccc2n2c(SCC(=O)N3CCCc4ccccc43)nnc12	/	12	/	/	16	/
O=C(Nc1ccc2nc(-c3cccs3)[nH]c2c1)c1cccs1	-28	17	11	15*	-54	19*
Cc1ncc(CN2CCC(O)(c3ccc(F)cc3)CC2)cn1	/	5	/	/	-6	/
Cc1c(C(=O)c2no[n+]([O-])c2C(=O)c2cnn(C)c2C)cnn1C	16	11	1	34*	-20	36*
COc1cc2cc(C)c(SCC(=O)Nc3ccccc3F)nc2cc1OC	/	6	/	/	18	/
COc1cc2c(cc1OC)C(C)N(C(=O)c1cccs1)CC2 (stereo unspecified)	-11	0	-3	16*	-1	21*
COC(=O)c1cccc(NC(=S)NCc2ccc(Cl)cc2)c1	3	32	1	2	-14	/
N#Cc1c(-c2ccco2)cc(-c2ccccc2)[nH]c1=O	/	10	42	22*	-2	12
SMILES	Arbovirus anti	PGE2 EP2 inh	Hck Nef HTS	p97 inhibitor	EP2 modulator	p97 inh conf
CC(C)CCSc1nc2ccccc2[nH]1	-1	8	-5	-4	-24	/
CSc1nsc(SCc2ccc(Cl)cc2)n1	0	5	-1	26*	20	0
C[C@]12CC[C@@H]3c4ccc(O)cc4CC[C@H]3[C@@H]1C[C@@H](O)[C@@H]2O	-11	17	3	7	-30	/
CC1(C)Cc2c(C#N)c(SC(C(=O)O)c3ccccc3)nc(N3CCOCC3)c2CO1 (stereo unspecified)	/	9	/	/	3	/
COc1ccc(C2(NC(=O)c3ccc(Cn4cccn4)cc3)CCCC2)cc1	/	6	/	/	-30	/
O=c1c2ccccc2nc(/C=C/c2cccnc2)n1CCc1ccccc1	/	10	3	-6	-33	/
CCc1nnc(NC(=O)CSc2nc3ccc(C)cc3cc2C#N)s1	/	9	/	/	-21	/
Cc1cc(C2=NNC(=NCCc3ccccc3)SC2)c(C)n1-c1c(C)n(C)n(-c2ccccc2)c1=O	/	8	22	16*	26	7
Cc1ccc(C(=O)CSc2nnc(COc3ccc4ccccc4c3)o2)cc1	/	15	/	/	-66	/
O=c1c(-c2ccc([N+](=O)[O-])cc2)coc2c(O)c(O)ccc12	/	6	28	18*	-12	24*
O=C1OC(=O)C2C1[C@@H]1CC[C@H]2O1 (stereo partly specified)	-9	11	-4	16*	6	9
COc1cccc(Nc2nc(N)nc(CCl)n2)c1	/	8	9	18*	-31	17*
COc1ccc(/C=N/N(C)c2cc(=O)n(C)c(=O)[nH]2)cc1OC	3	5	12	18*	-3	5
Cc1ccc(S(=O)(=O)CCC(=O)c2ccc(O)cc2O)cc1	-47	5	5	16*	-9	21*
Cc1cccc(C2c3[nH]c4ccccc4c3CCN2C(=O)c2ccc(=O)[nH]c2)n1 (stereo unspecified)	-6	13	8	17*	16	4
O=C1CCCC/C1=C\Nc1ccc(O)cc1	-12	3	0	21*	15	7
C#CCOCCOCCOCCNc1nc(N2CCN(C(=O)C(Cc3ccc(O)cc3)n3cc(C(N)CC(C)C)nn3)CC2)nc(N2CCN(C(=O)C(Cc3cc4ccccc4[nH]3)n3cc(C(N)Cc4ccc(O)cc4)nn3)CC2)n1 (stereo unspecified)	-8	8	5	19*	14	20*
O=[N+]([O-])c1c(-c2cn[nH]c2)n[nH]c1-c1cn[nH]c1	/	9	46	25*	4	36*
O[C@@H](COc1ccc(Cl)cc1Cl)CN1CCCC1	/	12	/	/	0	/
COc1ccccc1OCC(=O)OC/C(O)=C(\C#N)c1nc2ccccc2[nH]1	-31	9	2	6	-7	/
N#CC1=C(SCC(=O)Nc2ccc(C(=O)O)cc2)NC(=O)CC1c1ccco1 (stereo unspecified)	/	9	14	17*	21	9
c1ccc(-c2ccccc2OCCCN2CCCCC2)cc1	-10	18	-9	2	15	/
Oc1ccc(-c2csc(-c3c[nH]c4ccccc34)n2)c(O)c1	-21	13	14	19*	-50	22*
O=C1NC(=O)/C(=C/c2cccc(O)c2)N1	/	3	2	19*	-4	14
COc1ccc(C2=NN(c3ccccc3)C(=O)/C2=C\c2ccc(O)c(OC)c2)cc1	12	3	14	35*	-42	7
CSc1ccccc1NC(=O)Nc1ccc(F)c(Cl)c1	7	8	1	25*	-23	4
Cc1[nH][nH]c(=O)c1C(c1c(C)[nH][nH]c1=O)c1cn(Cc2ccccc2C#N)c2ccccc12	/	9	/	/	-22	/
CC1CCCCN1C(=O)CSc1nnc(CNc2cccc(C(F)(F)F)c2)n1C (stereo unspecified)	/	14	/	/	-38	/
CC(C)(C)C(=O)/C(C#N)=C/c1cccs1	/	10	17	-2	-29	/
CCOC(=O)COc1ccccc1C1C(C(=O)OC)=C(N)OC2=C1C(=O)CC(C)(C)C2 (stereo unspecified)	/	12	/	/	20	/

Screening data as filed in PubChem.
